Compound activity from PubChem.
RORg inh: blocks mouse ROR gamma transcriptional activity; P51450; Drosophila S2 Gal4-RORgamma UAS-luciferase reporter, 20 h; Potency, µM (titrated, usually from 53.6 µM), most hits filed as inhibitors; 310,000 compounds, 5.4% hits; note: nearly all actives have a fitted effect of over 60% in size
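Luciferase reporter read in Schneider cells carrying Gal4-RORγ (mouse) and UAS-Photinus luciferase; cells given compound 1 h before 700 uM copper sulfate induction, then incubated 20 h at ambient temperature.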
PLK1 PBD inh: PLK1 (human) polo-box domain binding inhibition; P53350; Plk1 PBD binding of FITC phosphopeptide, fluorescence polarization; Potency, µM, most hits filed as inhibitors; 360,000 compounds, 2.8% hits; AID 720504; note: series mostly up to about 57 µM; nearly all actives have a fitted effect of over 65% in size
Target sequence (P53350 whole entry, looked up, the tested form may be a part): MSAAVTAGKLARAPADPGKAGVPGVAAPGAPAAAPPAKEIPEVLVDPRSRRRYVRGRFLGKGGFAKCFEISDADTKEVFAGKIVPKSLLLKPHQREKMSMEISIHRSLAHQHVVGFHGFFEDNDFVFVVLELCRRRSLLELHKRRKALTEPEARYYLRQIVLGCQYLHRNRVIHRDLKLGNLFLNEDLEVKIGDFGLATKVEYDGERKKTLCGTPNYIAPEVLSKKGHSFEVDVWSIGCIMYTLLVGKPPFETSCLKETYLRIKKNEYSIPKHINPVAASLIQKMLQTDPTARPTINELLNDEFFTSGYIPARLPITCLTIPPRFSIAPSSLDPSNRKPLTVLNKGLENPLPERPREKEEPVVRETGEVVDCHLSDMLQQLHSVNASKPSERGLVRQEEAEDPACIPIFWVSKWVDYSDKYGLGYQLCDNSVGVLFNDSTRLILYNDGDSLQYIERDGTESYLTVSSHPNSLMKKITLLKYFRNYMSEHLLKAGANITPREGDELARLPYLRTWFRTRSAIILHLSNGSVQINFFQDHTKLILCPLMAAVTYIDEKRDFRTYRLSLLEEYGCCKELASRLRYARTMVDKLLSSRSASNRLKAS
Gal4-VP16 FLuc: inhibits Gal4-VP16 luciferase reporter, ROR gamma counter-screen. Drosophila S2 Gal4-VP16 UAS-luciferase, luminescence, 20 h. Potency, µM (series often up to 53.6 µM), most hits filed as inhibitors. 310,000 compounds, 3.5% hits;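 note: Gal4-VP16 expression switched on by copper sulfate through the metallothionein promoter; nearly all actives have a fitted effect of over 50% in size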
ALDH1A1 inh: ALDH1A1 (human) enzyme inhibition; Purified ALDH1A1, NADH fluorescence, propionaldehyde substrate; Potency, µM (doses to about 75.3 µM), hits mostly inhibitors; 220,000 compounds, 7.3% hits; AID 1030; active = well fitted inhibition curve with a large enough effect, not every such curve was filed as active; inconclusive = small, poorly fitted or top-dose-only effect, or another doubt; inactive = no such curve, though single readings can be large or run the other way
Sfp inh: inhibitors of Bacillus subtilis Sfp phosphopantetheinyl transferase. Q9F4F7. 310,000 compounds, 3.5% hits. Potency, µM, usual class: inhibitors. Biochemical Sfp PPTase activity, qHTS;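 note: the enzyme is Sfp with the accession as filed and its product quenches rhodamine fluorescence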
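Fluorescence-quenching assay: 15 nM Sfp-PPTase preincubated 15 min at room temperature with compound, then 5 uM rhodamine-CoA and 12.5 uM BHQ-2-labelled YbbR peptide added. Fluorescence (ex 525/em 598 nm) read at start and after 30 min; difference gives rate.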
A number is an active result; - = inactive; ? = inconclusive; . = no result shown; ! = not confirmed by another sample; [ ] = another dose, or the depositor's remark. Rows were chosen to be rich in hits. Some 12% of all compounds tested hit in one or more screens of this group. Unless noted, calls come from the whole dose curve; as a rule, active = well fitted curve in the direction sought with a large enough effect; inconclusive = small, poorly fitted or top-dose-only effect, or another doubt; inactive = no such curve, though single readings can be large; an effect the other way counts as inactive or inconclusive.

SMILES	RORg inh	PLK1 PBD inh	Gal4-VP16 FLuc	ALDH1A1 inh	Sfp inh
C=CC[n+]1ccc(/C=C2\C=Cc3cc(C)ccc3N2CC)c2ccccc21	1.3µM	-	1.3µM	?	-
COc1ccc(OCC(=O)N/N=C2\CCCCc3ccccc32)cc1	-	11µM	-	-	-
CCCCC/C=C/C=C1/C(=O)C=C[C@@H]1C/C=C\CCCC(=O)O	-	.	-	-	56.2µM!
COc1cc(C(=O)O/N=C(\N)c2ccccn2)cc(OC)c1OC	-	-	-	.	-
S=c1[nH]c(-c2ccccc2)cn1/N=C/c1cccnc1	?	-	-	.	44.7µM
CC(C)(C)c1ccc(C(=O)N/N=C/c2ccccn2)cc1	1.4µM	-	4.5µM	.	-
COc1cc2c(cc1NC(=O)COC(=O)c1ccccc1)oc1ccccc12	-	.	-	?	-
Cc1ccc(S(=O)(=O)N2C[C@H]3C(=O)C[C@@H](c4ccc(Cl)cc4)N(S(=O)(=O)c4ccc(C)cc4)[C@H]3C[C@H]2c2cccc3ccccc23)cc1	.	-	.	.	.
CCOC(=O)C(NC(=O)CC)(Nc1sc(C)c(CC)c1C#N)C(F)(F)F (stereo not given)	-	-	-	-	-
COC(=O)[C@@]12C[C@@H](CC(=O)N3CCOCC3)C(=O)N(Cc3ccc4c(c3)OCO4)C1=CCC(C)(C)C2	.	-	.	.	.
O=c1cc(-c2cccc(F)c2)[nH]c2cc(F)ccc12	-	.	-	-	-
CC(C)OC(=O)CC12CN3CN(C1)CC(CC(=O)OC(C)C)(C3)C2=O	-	-	-	2.51µM	-
Cc1ccc(C(=O)Nc2ccc3ccccc3c2)cc1	6.3µM	-	11µM	.	-
CN(Cc1ccccc1)S(=O)(=O)c1cccc2cccnc12	-	-	-	8.9µM	-
O=[N+]([O-])c1cc(C(F)(F)F)ccc1Sc1ccc2ccccc2n1	-	29.9µM	-	?	?
CN(C)/C=N/C(=S)Nc1ccccc1F	-	-	-	-	-
O=C(N/N=C/c1ccc(Br)o1)/C(=C/c1ccc([N+](=O)[O-])cc1)NC(=O)c1ccccc1	10µM	-	?	?	-
CCc1cccc(C)c1NC(=S)NCc1cccn1C	?	-	-	14µM	-
C[C@@H](C(=O)NCc1cccc2ccccc12)[C@H]1C[C@]1(C)[C@H](NC(=O)OCc1ccccc1)c1ccccc1	-	.	-	?	-
N#Cc1cc2cc3c(cc2nc1N1CCCCC1)OCCO3	-	-	-	?	28µM
CCOc1ccccc1C1C2C(=O)N(c3ccccc3)C(=O)C2ON1c1ccccc1 (stereo not given)	-	-	-	22µM	-
CCOC(=O)c1ccc(NCc2ccc3c(c2)OCO3)cc1	-	-	-	?	56µM
O=C1[C@H]2[C@H]3[C@H](O)[C@H](O)C/C(=N/OCc4ccccc4)[C@@H]3CC[C@@H]2C(=O)N1Cc1ccccc1	-[10 µM]	.	-[10 µM]	-[13.5 µM]	-
Cc1c(C(=O)N/N=C/c2ccccc2)[nH]c2ccc(Cl)cc12	18µM	-	?	-	-
O=C(Nc1ccccc1N1CCCCC1)c1ccc(-c2cccc(Cl)c2)o1	-	-	-	-	-
SMILES	RORg inh	PLK1 PBD inh	Gal4-VP16 FLuc	ALDH1A1 inh	Sfp inh
CCOC(=O)C1=C(Cc2ccc(F)cc2)C(=O)c2ccccc2C1=O	14µM	9.5µM	-	?	8.9µM
CC(CC(c1ccccc1)N1CCc2ccccc2C1)=NO (stereo not given)	.	-	.	.	.
CC(Nc1ncnc2ccccc12)c1ccccc1 (stereo not given)	?	?	2.82µM	.	-
Cc1c(CC(=O)N[C@@H](C)C(=O)O)c(=O)oc2cc3c(cc12)CCC(C)(C)O3	-	-	-	.	-
Nc1n[nH]c(=S)n1-c1ccc(Cl)cc1	-	11.9µM	-	1.58µM	15.8µM
O=C1NC[C@H](CC2CCCCC2)N(CCC23CC4CC(CC(C4)C2)C3)C1=O	.	-	.	.	.
Cc1cc(C)c(C)c(OCCCn2ccnc2)c1	16µM	-	-	?	-
O=C(NN=Cc1ccccc1Cl)c1ccc([N+](=O)[O-])cc1	.	-	.	.	.
CC1(C)CCC(C)(C)NC(=S)N1	8.9µM	-	?	-	-
CCc1nc(NCCCCCO)c2nnn(Cc3ccccc3F)c2n1	?	-	-	1.4µM	-
CN1CCN(C2CN(Cc3cn(Cc4ccc(F)cc4)nn3)S(=O)(=O)C2)CC1 (stereo not given)	.	-	.	.	.
Oc1ccc(/C=N/N(Cc2ccccc2)c2ccccc2)c(O)c1O	-	?	-	10µM	56.2µM
Cc1ccc(NC(=S)NNC(=O)C2CC2c2ccc(C)cc2)cc1 (stereo not given)	11µM	-	?	?	-
COc1ccc(-c2cc3cccc(OC)c3oc2=O)cc1	10µM	-	?	.	-
Cc1nnc(SCC(=O)Nc2cc(S(=O)(=O)N3CCOCC3)ccc2C)s1	.	-	.	.	.
CCc1ccc(CCC(=O)Nc2sc(C)c(C)c2C(=O)OC)o1	?	-	?	?	56µM
NCC(=O)NC1(C(=O)O)CCCC1	.	.	.	-[13.5 µM]	.
CC(=NNC1=NCCN1)c1cnn(C2=NCCN2)c1C	.	-	.	.	.
COc1ccc(C2=NO[C@@H]3C(=O)N(c4cccc(C)c4C)C(=O)[C@H]23)cc1OC	-	-	-	-	-
CC(=O)/C(N)=N/Nc1cccc(Cl)c1	-	-	-	-	-
Cc1nc2ccccc2n1CSc1ccccc1	14.1µM	-	-	?	-
CC1=C(C(N)=O)C(c2cccs2)n2ncnc2N1 (stereo not given)	-	-	-	.	-
Cc1ccc(-c2cc3c(N=O)c4ccccc4c-3n[nH]2)cc1	10µM	-	?	-	-
